# Sampled rows, rich in hits. Any-hit rate of the full collection: about 31%.
# CYP2C19 inhib: inhibitors of human CYP2C19; P33261; CYP2C19 Supersomes, luciferin-H EGE luminescence, 30 min; inhibition, % at 5 µM; 96,000 tested, 21% active; AID 778;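 active = CYP2C19 inhibition above a set limit at 5 µM in the primary screen, cut at about 50% in these data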
# PLAP activator: activators of human placental alkaline phosphatase; AID 696; P05187; activation fold at 20 µM; purified PLAP enzyme, luminescent substrate read-out; hits give high values; 96,000 tested, 1.2% active; in the data active = activation fold above about 2
# CYP2C19 act: increases human CYP2C19 enzyme activity; 96,000 tested, under 10 active; P33261; recombinant CYP2C19, luciferin-H EGE luminescence; hits give high values; 0 = fully inhibited enzyme, 1 = untreated enzyme; activation factor at 5 µM;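 active = activation factor of at least 2 at 5 µM in the primary screen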
# CYP2C9 activ: increases human cytochrome P450 2C9 activity; recombinant CYP2C9, luciferin-H conversion, luminescence; hits give high values; factor 1 = untreated enzyme, 0 = blocked; activation factor at 5 µM; AID 1024; 96,000 tested, 1.4% active;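 active = activation factor of 2 or more for CYP2C9 at a 5 µM dose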
# Target sequence (P11712 whole entry, looked up): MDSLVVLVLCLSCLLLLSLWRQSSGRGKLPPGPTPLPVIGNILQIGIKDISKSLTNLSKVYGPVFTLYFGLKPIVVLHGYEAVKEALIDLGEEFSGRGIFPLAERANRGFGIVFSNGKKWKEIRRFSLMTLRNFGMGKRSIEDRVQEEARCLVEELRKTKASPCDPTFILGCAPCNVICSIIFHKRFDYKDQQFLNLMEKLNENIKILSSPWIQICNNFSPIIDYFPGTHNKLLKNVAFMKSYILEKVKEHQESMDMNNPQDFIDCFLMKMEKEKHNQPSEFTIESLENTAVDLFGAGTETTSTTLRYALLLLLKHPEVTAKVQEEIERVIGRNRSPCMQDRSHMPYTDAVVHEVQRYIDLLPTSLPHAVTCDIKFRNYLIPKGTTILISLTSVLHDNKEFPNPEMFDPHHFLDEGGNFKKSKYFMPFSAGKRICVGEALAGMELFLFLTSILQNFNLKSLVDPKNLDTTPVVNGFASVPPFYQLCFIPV
# CYP2C9 inh: inhibitors of human CYP2C9; inhibition, % at 5 µM; 96,000 tested, 20% active; CYP2C9 Supersomes, luciferin-H conversion, luminescence; P11712;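 active = blocking of liver enzyme CYP2C9 beyond about 50% at 5 µM, limit read from the data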
# A number is an active result; – = inactive.
SMILES,CYP2C19 inhib,PLAP activator,CYP2C19 act,CYP2C9 activ,CYP2C9 inh
N#Cc1c(C(F)(F)F)cc(-c2ccc(Cl)cc2)[nH]c1=O,–,–,–,–,55
C=CCn1c(N2C(=O)CC(Cc3ccccc3)C2=O)nc2ccccc21 (stereo not given),79.3,2.5,–,–,–
COc1ccccc1CNC(=O)C1CCC(CNc2c(N3CCOCC3)c(=O)c2=O)CC1 (stereo not given),–,–,–,–,–
O=C(CCc1ccc(S(=O)(=O)N2CCOCC2)cc1)Nc1nccs1,–,–,–,–,–
COc1ccc2nc(CC(C)(C)CC(=O)O)c[n+]([O-])c2c1,–,–,–,–,–
COCCNS(=O)(=O)c1cc(OC)c(Cl)cc1Cl,68,–,–,–,–
CCN=C1SC(CC(=O)Nc2ccccc2)C(=O)N1CC (stereo not given),–,–,–,–,–
Cc1ccc2cc(CCNC(=O)c3ccc(Br)o3)c(=O)[nH]c2c1,54,–,–,–,–
COc1ccccc1-c1nc(C#N)c(NCc2ccc(F)cc2)o1,76,–,–,–,60
CC(Oc1ccc(Cl)cc1Cl)C(=O)Nc1ncccn1 (stereo not given),69.1,–,–,–,–
CCOCCn1c(SCc2cccc(C)c2)nc2c1c(=O)[nH]c(=O)n2C,–,–,–,–,–
C#CCOc1nc(OCC#C)nc(OCC#C)n1,89,–,–,–,–
Cc1[nH]c2ccccc2c1C1(O)C(=O)N(C(C)C)c2ccccc21 (stereo not given),94.6,–,–,–,–
CO/N=C(\CS(=O)(=O)Cc1ccc(OC)cc1)c1ccc(Cl)cc1,–,–,–,–,–
CCCOc1ccc(C2c3c(oc4ccccc4c3=O)C(=O)N2CCCN2CCOCC2)cc1 (stereo not given),54,–,–,–,78
C=CCSc1nccc(-c2cc(Cl)sc2Cl)n1,80,–,–,–,72
O=C(Nc1ccc2c(c1)OCCO2)C1CCN(c2cnccn2)CC1,–,–,–,–,–
COC(=O)c1c(CSc2cccc(C)c2)noc1C(=O)NCc1ccco1,82,–,–,–,78
CC1CCCN(C(=O)COC(=O)c2ccc[nH]c2=O)C1 (stereo not given),–,–,–,–,–
CC(C)=CC(=O)Nc1nnc(C(C)C)s1,–,–,–,–,–
CCN(CC(=O)Nc1cccc(Br)c1)Cc1nc2ccccc2c(=O)[nH]1,71.8,–,–,–,65.2
COc1ccc(CCNc2oc(-c3ccccc3OC)nc2C#N)cc1,92,–,–,–,60
O=C(Cn1cc(C(=O)c2ccco2)c2ccccc21)NC1CCCC1,–,–,–,–,–
Cc1ccc(C2CC(c3cccs3)n3nc(N)nc3N2)cc1 (stereo not given),50.8,–,–,–,–
CC(=O)Nc1ccc(NC(=O)CNS(=O)(=O)c2ccc(C)cc2)cc1,–,–,–,–,–
SMILES,CYP2C19 inhib,PLAP activator,CYP2C19 act,CYP2C9 activ,CYP2C9 inh
COc1cc(NC(C)C(=O)N2CC(C)OC(C)C2)cc(OC)c1 (stereo not given),–,–,–,–,–
Cn1c(SCC(=O)N/N=C/c2cccs2)nc2ccccc21,–,–,–,2,–
CCn1c(C(=O)Nc2ccsc2C(=O)OC)cc2sc(Cl)cc21,–,–,–,–,–
N#C/C=C1/NC(=O)c2ccccc2S1,–,–,–,–,62
COc1cc(SC)ccc1C(=O)Nc1ccc2c(c1)OCCO2,90.8,–,–,–,57.8
CC1Cc2ccccc2N1Cc1nc2scc(-c3cccs3)c2c(=O)[nH]1 (stereo not given),75,–,–,–,95
O=C(Nc1c(F)cc(F)cc1Br)c1cc(-c2ccc(O)cc2)on1,87.3,–,–,–,–
O=c1cc2[nH]c3ccccc3c(=O)n2nc1-c1ccccc1,–,–,–,–,71.1
Cc1ccc(-c2nnn(CC(=O)N3CCC(C)CC3)n2)o1,–,–,–,–,–
Cc1ccc(N(CC(=O)Nc2ccccc2-c2ccccc2)S(=O)(=O)c2ccccc2)cc1,55,–,–,–,60
CCOc1ccc(C(=O)N(C)C2CCS(=O)(=O)C2)cc1 (stereo not given),–,–,–,–,–
Cc1sc2c(=O)n3c(nc2c1C(=O)NCCCN1CCOCC1)CCCCC3,86,–,–,–,90
Cc1ccc(C(C)C)cc1OCCOCCN1CCCC1,–,–,–,–,–
COc1cccc(C2(O)CCN(C(=O)Cc3cccnc3)CC2)c1,73,–,–,–,–
CC(C)n1c(=S)[nH]c2ccccc2c1=O,–,–,–,–,–
CC1=CCC(C(=O)O)(C(=O)N/N=C/c2cccs2)C(c2ccc(F)cc2)C1 (stereo not given),–,–,–,–,67.2
